Compound activity as filed in PubChem.
PABP FP inh: PABP poly(A) RNA binding inhibitors, primary screen, biochemical, fluorescence polarization, uHTS | inhibition, % at 35 µM | 290,000 tested, 1% active | AID 2014, 2009;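 note: calls also rest on retests at 20 µM and on dose response follow-up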
Target sequence (P11940 whole entry, looked up): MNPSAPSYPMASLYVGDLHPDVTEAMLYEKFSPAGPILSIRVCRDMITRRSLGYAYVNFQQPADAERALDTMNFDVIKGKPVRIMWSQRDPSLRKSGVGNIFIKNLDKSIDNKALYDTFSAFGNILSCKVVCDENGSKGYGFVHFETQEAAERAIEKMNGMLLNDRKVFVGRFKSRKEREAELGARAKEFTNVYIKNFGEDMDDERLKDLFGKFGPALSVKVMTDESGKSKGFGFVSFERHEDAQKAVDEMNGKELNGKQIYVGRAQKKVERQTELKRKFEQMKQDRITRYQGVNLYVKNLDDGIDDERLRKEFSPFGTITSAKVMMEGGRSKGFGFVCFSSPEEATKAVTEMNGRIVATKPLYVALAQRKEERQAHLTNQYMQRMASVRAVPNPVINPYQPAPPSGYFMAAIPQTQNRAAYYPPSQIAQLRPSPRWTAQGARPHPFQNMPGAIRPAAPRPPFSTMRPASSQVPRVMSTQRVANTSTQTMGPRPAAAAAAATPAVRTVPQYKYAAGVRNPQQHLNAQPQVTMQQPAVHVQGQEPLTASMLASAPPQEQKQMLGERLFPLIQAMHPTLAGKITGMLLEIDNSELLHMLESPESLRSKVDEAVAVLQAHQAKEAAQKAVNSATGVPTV
eIF4H inh: human eIF4H binding inhibitors, primary screen, translation initiation inhibitor project, biochemical, uHTS, fluorescence polarization; eIF4H fluorescence polarization binding assay; Eukaryotic translation initiation factor 4H (Homo sapiens), Q15056; 290,000 tested, 0.94% active; AID 2012, 2009; inhibition, % at 35 µM;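 note: calls also rest on retests at 20 µM and on dose response follow-up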
MLLE-PAM2 inh: inhibitors of PABP1 MLLE–PAM2 peptide binding, primary screen, biochemical, fluorescence polarization, FITC-PAM2, GST-MLLE; Polyadenylate-binding protein 1 (Homo sapiens), P11940; inhibition, % at 20 µM; 360,000 tested, 0.36% active; AID 588489, 2011; in the data active = inhibition above about 35%, passing the limit was not always enough
NRP1-CendR mod: modulators of CendR peptide binding to NRP-1, primary screen, biochemical, fluorescence polarization, uHTS. Neuropilin-1 (Homo sapiens), O14786. FAM-RPARPAR peptide binding to NRP-1. inhibition, % at 25 µM. 360,000 tested, 0.85% active;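 active = inhibition or corrected inhibition above about 18%, plus a signal ratio from 0.5 to 1.5, limit read from the data, passing the limit was not always enough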
Large screens that a line does not name were inactive. Sampled rows, rich in hits. Any-hit rate of the full collection: about 2.1%. Unless noted, the rule behind the calls is not given here.

COc1ccc(-c2ccc(C)cc2)cc1[C@H]1[C@@H]2C=CCC[C@@]2(C)C(=O)N1Cc1ccccc1	none
O=C1/C(=C\c2ccco2)NC(=S)N1c1ccccc1	PABP FP inh 65
COc1ccncc1-c1csc(C(O)c2ccccc2)n1 (stereo not drawn)	NRP1-CendR mod 23 (no result: PABP FP inh, eIF4H inh)
O=C(c1cc(C2CC2)nn1-c1ccccc1)N1CCN(Cc2ccccc2F)CC1	none (no result: PABP FP inh, eIF4H inh)
CCCCCCCCCn1ccc(=N)cc1	none
CCCNC(=O)c1ccc2c(=O)c(O)c(C)[nH]c2c1	NRP1-CendR mod 20.8
Cc1ccc(/C=c2\sc3nc(-c4ccco4)nn3c2=O)o1	PABP FP inh 67, eIF4H inh 90
Cc1ccc(NC(=O)c2ncn(CCCNCCCN(C)C)n2)cc1C	none (no result: PABP FP inh, eIF4H inh)
CCc1cc2c(=O)nc3n(c2s1)Cc1ccccc1/C3=C(/O)c1ccc(F)cc1	PABP FP inh 80, eIF4H inh 71
CCc1ccc(/C=C2\SC(=S)N(CCCC(=O)N(CCO)c3ccccc3)C2=O)cc1	NRP1-CendR mod 28 (no result: PABP FP inh, eIF4H inh)
CN(C)c1nc(-c2cn(CCC#N)c3ccccc23)cs1	MLLE-PAM2 inh 49
O=C(COC(=O)c1n[nH]c2ccccc12)NCCc1ccccc1	none (no result: PABP FP inh, eIF4H inh)
COc1ccc([C@H]2[C@H]3C=CC[C@@H](C)[C@@H]3C(=O)N2Cc2ccccc2)cc1Cl	NRP1-CendR mod 28
O=C(COc1ccc2ccccc2c1)N/N=C/c1ccccn1	NRP1-CendR mod 37
CC1CC(C)CN(S(=O)(=O)N2CCCC(C(=O)NCCCN3CCCCC3C)C2)C1 (stereo not drawn)	none
CSCC[C@H](NC(=O)[C@@H]1Cc2c([nH]c3ccccc23)C2c3ccccc3C(=O)N21)C(=O)NCC1CCCO1 (stereo partly drawn)	none
CC(c1ccccc1)N1CCc2[nH]c(=S)[nH]c(=O)c2C1 (stereo not drawn)	MLLE-PAM2 inh 39
O=C(NNC(=O)c1ccccc1Cl)c1cccnc1	NRP1-CendR mod 23
Cc1ccc2[nH]c3c(=O)n(CC(=O)NCc4ccco4)ncc3c2c1	eIF4H inh 58.7
Cc1ccc(NC(=O)CN2C(=O)S/C(=C/c3ccc(-c4cc(C(=O)O)ccc4C)o3)C2=O)cc1C	PABP FP inh 54
CCCCCCCn1ccc(=N)cc1	PABP FP inh 50, eIF4H inh 0.6
Cn1c(=O)oc2cc(S(=O)(=O)N3CCC4(CC3)OCCO4)ccc21	PABP FP inh 101.4, eIF4H inh 95.1
COc1cc2c(c(OC)c1OC)C(=O)CO2	NRP1-CendR mod 18 (no result: PABP FP inh, eIF4H inh)
COc1cc(/C=N/NC(=O)Cn2cnc3ccccc3c2=O)ccc1O	none
Cc1ccccc1NP1(=O)OCCCN1Cc1ccccc1Cl (stereo not drawn)	none (no result: PABP FP inh, eIF4H inh)
O=C(O)CN1C(=O)/C(=C/C=C/c2ccccc2)SC1=S	none
CCN(CC(=O)NCc1cccs1)C(=O)c1ccc(S(=O)(=O)N(C)C)cc1	none
NC(CSC(c1ccccc1)(c1ccccc1)c1ccc2c(c1)OCO2)C(=O)O (stereo not drawn)	none (no result: PABP FP inh, eIF4H inh)
Cc1onc(-c2c(F)cccc2Cl)c1C(=O)NC(=S)NC1CCS(=O)(=O)C1 (stereo not drawn)	MLLE-PAM2 inh 47
O=C1NC[C@@H](CCCCN2C[C@H](Cc3ccccc3)N(CCc3ccc(O)cc3)C(=O)C2=O)N(CCc2ccccc2)C1=O	none (no result: PABP FP inh, eIF4H inh, MLLE-PAM2 inh)
COc1cc2c(C#N)c(N3CCCCC3)nc(N)c2c(N)n1	PABP FP inh 102, eIF4H inh 91
COc1cc(C(=S)N2CCOCC2)cc(OC)c1OS(=O)(=O)c1ccc(C)cc1	MLLE-PAM2 inh 42
Cc1c(C(=O)Nc2c(C)n(C)n(-c3ccccc3)c2=O)oc2ccc(Cl)cc12	none
Cc1nn(-c2ccc(Cl)c(Cl)c2)c(=O)c2ccccc12	NRP1-CendR mod 38
CC(C)C1Nc2ccc(C(=O)O)cc2C2C=CCC21 (stereo not drawn)	eIF4H inh 95.7
C[C@@H]1CN([C@H](C)CO)C(=O)CCCn2nncc2CO[C@@H]1CN(C)C(=O)CCC(F)(F)F	NRP1-CendR mod 27 (no result: PABP FP inh, eIF4H inh)
CCCN1C(=O)/C(=c2\sc3nc(=O)c(Cc4ccc(C)cc4)nn3c2=O)c2ccccc21	none
CCOc1ccc(NC(=O)C2CCCN(S(=O)(=O)c3ccc4c(c3)CC(C)N4C(C)=O)C2)cc1 (stereo not drawn)	none
COc1ccc(-c2nc3ccc(C)cn3c2Cc2ccccc2)cc1OC	none (no result: PABP FP inh, eIF4H inh)
C[C@H]1CCC[C@]2(O[C@H](CCO)C[C@H](O)[C@H]2O)O1	NRP1-CendR mod 29 (no result: PABP FP inh, eIF4H inh)
Cc1noc(C)c1C(=O)N(CC(C)C)c1nc2ccccc2s1	none
CCCCCC/C=N/Nc1nnc(Cc2ccccc2)c(=O)[nH]1	none
COC(=O)c1cc(CNC(=O)c2ccc(S(=O)(=O)N(C)c3ccccc3)cc2)ccc1OC	none (no result: PABP FP inh, eIF4H inh)
O=C1CN(S(=O)(=O)c2ccccc2)CCN1	none (no result: PABP FP inh, eIF4H inh)
NC(=S)n1[nH]c(-c2ccc([N+](=O)[O-])cc2)c(N=Nc2ccccc2[N+](=O)[O-])c1=O	none
Cc1ccc(NC(=O)Nc2nnc([C@@H]3C[C@H](O)[C@@H](CO)O3)s2)cc1	none (no result: PABP FP inh, eIF4H inh)
CCCCc1ccc(S(=O)(=O)N2CCC3(CC2)OCCO3)cc1	NRP1-CendR mod 32.6
Cc1ccc(S(=O)(=O)CCSc2cccc(C(=O)O)c2)cc1	MLLE-PAM2 inh 44
CC(C)[C@@H]1Cc2[nH]c(=S)[nH]c(=O)c2[C@H](CCc2ccccc2)O1	none (no result: PABP FP inh, eIF4H inh, MLLE-PAM2 inh)
COc1cc(OC)c(NC(=O)c2cc3ccccc3cc2O)cc1Cl	none (no result: PABP FP inh, eIF4H inh)
CC(/C=N/Nc1nnc(C)c(=O)[nH]1)=C\c1ccccc1	NRP1-CendR mod 24
CCCCn1c(O)c(/C=C/C=C/C=Nc2ccccc2)sc1=S	eIF4H inh 54.1
COc1ccccc1CCNC(=O)C(=O)c1cn(CC(=O)N2CCOCC2)c2ccccc12	none
CSc1ccc(NC(=O)C2(C)CCN2C(=O)c2ccccc2CCc2ccccc2)cc1 (stereo not drawn)	NRP1-CendR mod 41.5 (no result: PABP FP inh, eIF4H inh)
CC(=O)NC(=O)c1cnn(-c2ccccc2)c1N	NRP1-CendR mod 36
COc1ccc(NC(=O)CSc2nnc(CCC(=O)O)c(=O)n2N)cc1	MLLE-PAM2 inh 46.0
CCn1c2ccccc2c2cc(NC(=O)c3ccc(=O)oc3)ccc21	PABP FP inh inconclusive, eIF4H inh inconclusive
COCCN1C(=O)C(C(=O)OC)CC2=C1CC(C)(C)CC2=O (stereo not drawn)	none (no result: PABP FP inh, eIF4H inh)
COC(=O)Oc1ccc(/C=N/NC(=O)CN(c2ccccc2Br)S(C)(=O)=O)cc1OC	NRP1-CendR mod 23.4 (no result: PABP FP inh, eIF4H inh)
O=S(=O)(c1ccc(Cl)cc1)N1CCC2(CC1)OCCO2	none
CCN1C(=NCCc2ccccn2)N[C@@H](c2cccc(C(F)(F)F)c2)C(C(=O)OC)=C1C	NRP1-CendR mod 21 (no result: PABP FP inh, eIF4H inh)
NC(=S)n1[nH]c(-c2ccc([N+](=O)[O-])cc2)c(N=Nc2cccc([N+](=O)[O-])c2)c1=O	MLLE-PAM2 inh 42 (no result: PABP FP inh, eIF4H inh)
